ELG1 DNA repair – ELG1-dependent DNA repair inhibition | HEK293T ELG1-luciferase reporter, luminescence, 16 h; DNA damage induced by 5-fluorouridine | AID 504467 | hit rate 2.3% among 330,000 | Potency, µM (series often up to 46.1 µM), without a hit: at the highest dose activity change, negative = inhibition, actives largely listed as inhibitors; note: potency is the fitted concentration of half-maximal effect; nearly all actives have a fitted effect of over 55% in size
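DMSO vehicle served as the neutral condition. Each well held 2,000 cells given 5-fluorouridine plus compound; after 16 hr at 37 °C/5% CO2, ONE-Glo was added and luciferase measured 30 min later.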
IL1B secr inh – inhibitors of inflammasome signaling (IL-1 beta secretion). hit rate 4.7% among 360,000. activity change, % at 57.5 µM. AID 743279. THP-1 LPS/ATP IL-1B secretion, AlphaLISA, 16 h; stronger effect = lower value; in the data active = activity change below about -50%; inconclusive = mostly about -30% to -49%
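Secreted IL-1B measured by AlphaLISA bead assay after 16 h compound exposure of THP-1 cells; compounds (final up to 57.5 uM) added 1 h before LPS (250 ng/mL) and ATP (1.25 mM) stimulation; lower signal means less secretion.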
TDP1 cell noCPT – qHTS for Inhibitors of human tyrosyl-DNA phosphodiesterase 1 (TDP1): qHTS in cells in absence of CPT; AID 686978, 2013; DT40 Tdp1-/- hTDP1 cells, no CPT, ATP luminescence, 48 h; hit rate 15% among 420,000; Potency, µM (series often up to 46.2 µM), without a hit: at the highest dose activity change, negative = growth inhibition, actives largely listed as inhibitors; note: potency is the fitted concentration of half-maximal effect; nearly all actives have a fitted effect of over 55% in size
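Stably hTDP1-transfected Tdp1-null chicken DT40 cells were treated with library compounds minus camptothecin and grown for at least 48 hr at 37 °C, after which cellular ATP was quantified by luminescence.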
DT40 TDP1 CPT – growth inhibition of DT40 Tdp1-/-;hTDP1 cells with camptothecin (screen for TDP1 inhibitors). chicken DT40 Tdp1-/-;hTDP1 cells + 20 nM CPT, ATP luminescence, 48 h. Potency, µM (doses to about 46.2 µM), inactives show top-dose activity change, negative = growth inhibition, most hits filed as inhibitors. hit rate 12% among 420,000. AID 686979; note: potency is the fitted concentration of half-maximal effect; nearly all actives have a fitted effect of over 55% in size
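Chicken DT40 Tdp1-/- cells stably complemented with human TDP1 were seeded at 400 cells/well in medium containing 20 nM camptothecin, exposed to pin-transferred compounds, and grown at 37 °C for at least 48 hr. Viability was read as ATP luminescence.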
HT1080NT lethal – kills 2HG-producing HT-1080-NT fibrosarcoma cells; HT-1080-NT fibrosarcoma viability, CellTiter-Glo ATP luminescence, 48 h; Potency, µM (top dose mostly 46.1 µM), for inactives: top-dose activity, negative = less viability, most hits filed as cytotoxic; hit rate 1.6% among 360,000; AID 686970;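 note: NT is the 2HG producing partner of a matched IDH1 knockdown line; potency is the fitted concentration of half-maximal effect; 0% = DMSO-treated cells and -100% = media-only wells without cells; nearly all actives have a fitted effect of over 55% in size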
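Luminescent CellTiter-Glo readout after 48 hours of compound exposure at 37 degrees C defined viability of HT-1080-NT cells. Activity was normalized to DMSO wells and cell-free media wells; concentration-response curves were fitted and assigned curve classes.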
HT1080 IDH1KD tx – HT-1080 IDH1 knockdown cell toxicity (counter line); AID 686971; HT-1080 IDH1 knockdown viability, ATP luminescence, 48 h; hit rate 2% among 360,000; Potency, µM (doses to about 46.1 µM), without a hit: at the top dose activity, negative = toxicity, actives largely listed as cytotoxic;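 note: potency is the fitted concentration of half-maximal effect; 0% = DMSO wells and -100% = cell-free medium wells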
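In this qHTS, HT-1080 cells depleted of IDH1 are exposed for 48 h at 37 °C to compound titrations. Toxicity is scored from CellTiter-Glo luminescence, with DMSO as full viability and medium alone as none.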
Starred values were filed as active, the others as inactive; ? = inconclusive; . = no result given. A selection: hits, their analogues and other compounds. The true share with any hit is near 19%. Unless noted, calls come from the whole dose curve; as a rule, active = well fitted curve in the direction sought with a large enough effect; inconclusive = small, poorly fitted or top-dose-only effect, or another doubt; inactive = no such curve, though single readings can be large; an effect the other way counts as inactive or inconclusive. Unless noted, % is set by controls: 0 for no effect and ±100 for the full control effect.

SMILES	ELG1 DNA repair	IL1B secr inh	TDP1 cell noCPT	DT40 TDP1 CPT	HT1080NT lethal	HT1080 IDH1KD tx
CN(C)CCC=C1c2ccccc2C=Cc2ccccc21	-4%	?	15µM*	?	?	?
Cc1cc(C)nc(SCc2nnc(SCC(=O)O)n2-c2ccccc2)n1	0%	17	-3%	2%	3%	23%
Nc1nc(Nc2ccccc2)nc2c1ncn2[C@@H]1O[C@@H](CO)[C@H](O)[C@H]1O	.	.	6%	11%	.	.
c1ccc(-c2nc3nonc3nc2-c2ccccc2)cc1	-6%	23	13µM*	21µM*	-27%	?
Cc1nn(Cc2ccccc2Cl)c(Cl)c1/C=C/C(=O)OCC(=O)NC1CCS(=O)(=O)C1 (configuration not stated)	-8%	7	-26%	21%	-17%	18%
CCCCCCn1cc(CN2CC(N3CCN(CCO)CC3)CS2(=O)=O)nn1 (configuration not stated)	.	13	-17%	2%	18%	26%
CC(=O)c1ccc(OCc2nnn(CC(=O)O)c2-c2ccccc2)cc1	.	-69*	6%	5%	-1%	22%
CCOC(=O)c1c(NC(=O)CSc2nnc(Cc3ccccc3)o2)sc(C(C)=O)c1C	?	-22	21µM*	21µM*	-8%	-13%
O=C(CN1CCCCCCC1)N/N=C/c1ccc([N+](=O)[O-])o1	-18%	-12	?	?	-14%	-29%
O=C1NC2c3c(I)sc(I)c3C(=O)C2O1 (configuration not stated)	.	-56*	7.3µM*	6.5µM*	?	?
CCOC(=O)C1=CCN(S(=O)(=O)c2cccc(Cl)c2)C1c1ccccc1 (configuration not stated)	.	55	?	?	-25%	-26%
O=C(CSc1ccc(S(=O)(=O)N2CCOCC2)cn1)Nc1ccc(F)c(F)c1	?	-15	16µM*	16µM*	-21%	?
CN(CCOc1ccccc1)S(=O)(=O)c1ccc2oc3ccccc3c2c1	-17%	-19	23µM*	?	0%	-7%
COc1cccc(/C=N/NC(=O)c2ccncc2)c1OC(=O)c1ccc(Br)cc1	?	83	?	?	?	?
CCOC(=O)[C@]12CCC=C1N(Cc1ccco1)C(=O)[C@H](CC(=O)NCCC(C)C)C2	.	8	-27%	-1%	11%	8%
CCn1cc(S(=O)(=O)c2ccc(C)cc2C)c(=O)c2cc(F)c(N3CCCCC3)cc21	.	.	23µM*	?	.	.
O=C(COC(=O)c1ccco1)c1ccc(Cl)cc1	17%	-18	1.3µM*	-90%	-1%	1%
COc1ccc([C@H]2CC(=O)C=C(/C=C/c3ccccc3)C2)cc1OC	?	?	?	18µM*	-17%	-1%
CCc1cc(/C=C/c2ccnc3ccccc23)ccc1N(C)C	.	.	2.8µM*	5µM*	.	.
Cc1nc(-c2ccc(C(=O)Nc3ccccc3F)cc2)cs1	?	-14	?	-18%	12µM*	21µM*
COCCNC(=S)N1CCC(NC(=O)c2ccco2)CC1	11%	-19	-5%	12%	16%	28%
CCn1c2ccccc2c2cc([N+](=O)[O-])ccc21	1%	-2	-9%	9%	1%	-15%

Screens: PubChem, National Center for Advancing Translational Sciences (NCATS)
